# Reference: PubChem BioAssay (NCATS)
# Records with an inconclusive call do not appear. Active and inactive are the calls of the source. Unless noted, calls come from the whole dose curve; as a rule, active = well fitted curve in the direction sought with a large enough effect; inconclusive = small, poorly fitted or top-dose-only effect, or another doubt; inactive = no such curve, though single readings can be large; an effect the other way counts as inactive or inconclusive.
# How the values were obtained:
# [1] = molecular target: Nucleoprotein (Lymphocytic choriomeningitis virus (strain Armstrong)) (UniProt P09992); test: qHTS for Inhibitors of the Functional Ribonucleoprotein Complex (vRNP) of Lymphocytic Choriomeningitis Arenaviruses (LCMV): LCMV Primary Screen - GLuc reporter signal (AID 1347086; calls by dose curve; note: nearly all actives have a fitted effect of over 70% in size)
# [2] = qHTS for Inhibitors of the Functional Ribonucleoprotein Complex (vRNP) of Lymphocytic Choriomeningitis Arenaviruses (LCMV): Viability assay - alamar blue signal for LCMV Primary Screen (AID 1347085; calls by dose curve; tested in HEK293 reporter line; note: nearly all actives have a fitted effect of over 80% in size)
# [3] = qHTS of pediatric cancer cell lines to identify multiple opportunities for drug repurposing: Primary screen for TC32 cells (AID 1347089); note: nearly all actives have a fitted effect of over 60% in size
# Summary of the method: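 In the primary qHTS, MIPE compounds were tested at 11 concentrations (0.78 nM to 46 µM) and NPC compounds at 8 (0.59 nM to 46 µM) on TC32 cells for 48 h. CellTiter-Glo luminescence gave viability.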
# [4] = qHTS of pediatric cancer cell lines to identify multiple opportunities for drug repurposing: Primary screen for DAOY cells (AID 1347090); note: nearly all actives have a fitted effect of over 55% in size
# Summary of the method: (§1)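 Viability measured as metabolically active cells via CellTiter-Glo luminescence following 48 hours of compound exposure, 11-point dilutions in confirmatory testing. 500-1,000 cells/well plated 5 hours before dosing; controls were DMSO and 2.3 µM bortezomib.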
# [5] = qHTS of pediatric cancer cell lines to identify multiple opportunities for drug repurposing: Primary screen for NB-EBc1 cells (AID 1347095)
# Summary of the method: (§2)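 CRCs from 8- or 11-point titrations (lowest final 0.59 nM NPC, 0.78 nM MIPE). Cell viability: CellTiter-Glo after 48 h incubation, 15 min room-temperature development, luminescence imaging.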
# [6] = qHTS of pediatric cancer cell lines to identify multiple opportunities for drug repurposing: Primary screen for A673 cells (AID 1347092); note: nearly all actives have a fitted effect of over 45% in size
# Summary of the method: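 48 h compound exposure, A673, 500-1,000 cells/well, 37 degrees C/5% CO2. MIPE: 11-point, 0.78 nM-46 µM; NPC: 8-point, 0.59 nM-46 µM (final). Readout CellTiter-Glo luminescence after 15 min RT.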
# [7] = qHTS of pediatric cancer cell lines to identify multiple opportunities for drug repurposing: Primary screen for SJ-GBM2 cells (AID 1347091)
# Summary of the method: as §1
# [8] = qHTS of pediatric cancer cell lines to identify multiple opportunities for drug repurposing: Primary screen for BT-37 cells (AID 1347094)
# Summary of the method: as §2
# [9] = qHTS of pediatric cancer cell lines to identify multiple opportunities for drug repurposing: Primary screen for SK-N-MC cells (AID 1347093)
# Summary of the method: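 Metabolically active cells were quantified by ATP-dependent luminescence (CellTiter-Glo, 15 min at room temperature) following 48 h treatment. Cells had been plated at 500-1,000 per well and settled for 5 h beforehand.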
# Potency is the fitted concentration of half-maximal effect.
# Chain of Nucleoprotein (Lymphocytic choriomeningitis virus (strain Armstrong)) (P09992 whole entry, looked up): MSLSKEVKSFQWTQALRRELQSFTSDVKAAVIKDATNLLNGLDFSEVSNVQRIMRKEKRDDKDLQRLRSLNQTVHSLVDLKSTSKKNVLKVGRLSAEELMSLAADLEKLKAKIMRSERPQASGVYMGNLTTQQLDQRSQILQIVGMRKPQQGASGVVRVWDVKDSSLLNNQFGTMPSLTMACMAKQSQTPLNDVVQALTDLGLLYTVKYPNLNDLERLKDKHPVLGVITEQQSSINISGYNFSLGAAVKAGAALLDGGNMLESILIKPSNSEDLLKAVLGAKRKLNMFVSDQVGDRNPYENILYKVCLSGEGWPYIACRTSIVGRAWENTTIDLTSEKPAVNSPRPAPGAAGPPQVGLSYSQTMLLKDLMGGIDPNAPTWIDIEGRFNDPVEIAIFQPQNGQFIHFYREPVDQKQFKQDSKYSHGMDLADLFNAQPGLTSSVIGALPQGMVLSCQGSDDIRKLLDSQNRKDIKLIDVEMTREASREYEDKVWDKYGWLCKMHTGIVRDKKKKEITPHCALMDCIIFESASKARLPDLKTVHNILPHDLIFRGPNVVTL
smiles,measurement,setting,value
CCCS(=O)(=O)Nc1ccc(F)c(C(=O)c2c[nH]c3ncc(-c4ccc(Cl)cc4)cc23)c1F,Potency,[1],inactive
N#Cc1ccc(COC[C@H]2O[C@@H](n3c(NCc4ccc(Cl)c(Cl)c4)nc4c(N)ncnc43)[C@@H](O)[C@@H]2O)cc1,Potency,[1],inactive
C=C[C@@H]1CN2CCC1C[C@H]2[C@H](O)c1ccnc2ccccc12 (stereo not given in full),Potency,[2],inactive
same,Potency,[1],inactive
same,Potency,[3],inactive
same,Potency,[4],inactive
same,Potency,[5],inactive
Fc1cc(-c2cccc3ncc(-c4cnn(C5CCNCC5)c4)nc23)cc(F)c1CN1CCOCC1,Potency,[1],inactive
Clc1ccc(C(c2ccc(Cl)cc2)n2cc[n+](CC(OCc3ccc(Cl)cc3Cl)c3ccc(Cl)cc3Cl)c2)cc1 (stereo not given),Potency,[1],15.3 µM (active)
Cc1ccc(N)cc1O,Potency,[1],inactive
CC(C)(O)C(=O)Nc1ccc([N+](=O)[O-])c(C(F)(F)F)c1,Potency,[3],inactive
same,Potency,[4],18.7 µM (active)
same,Potency,[6],11.8 µM (active)
same,Potency,[5],inactive
C[C@@H]1CC[C@@]2(OC1)O[C@H]1C[C@H]3[C@@H]4CC=C5C[C@@H](O[C@@H]6O[C@H](CO)[C@@H](O[C@@H]7O[C@@H](C)[C@H](O)[C@@H](O)[C@@H]7O)[C@H](O)[C@@H]6O[C@@H]6O[C@@H](C)[C@H](O)[C@@H](O)[C@@H]6O)CC[C@]5(C)[C@@H]4CC[C@]3(C)[C@@H]1[C@H]2C,Potency,[2],inactive
same,Potency,[1],inactive
same,Potency,[3],13.1 µM (active)
same,Potency,[4],7.43 µM (active)
same,Potency,[7],5.26 µM (active)
same,Potency,[6],3.72 µM (active)
same,Potency,[8],6.85 µM (active)
same,Potency,[5],4.69 µM (active)
C[C@@]12OC(=O)[C@]1([C@@H](O)[C@@H]1C=CCCC1)NC(=O)[C@H]2CCCl,Potency,[2],24.3 µM (active)
same,Potency,[3],7.39 µM (active)
same,Potency,[4],0.118 µM (active)
same,Potency,[7],0.0105 µM (active)
same,Potency,[6],0.0469 µM (active)
same,Potency,[9],0.0083 µM (active)
same,Potency,[8],0.0968 µM (active)
same,Potency,[5],0.0105 µM (active)
